# ± gives the standard deviation of the averaged measurements.
# What was measured:
# Test in all cases: promoter activity interaction Z-score (Lux/OD deviation from empty-vector control); higher = stronger promoter induction by the compound
# [1] = tested on: E. coli BW25113 acrABp lux reporter
# How it was run: (§1)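 E. coli BW25113, as wild type or one of three single-gene deletion strains, carried low-copy luxCDABE promoter reporters and grew in 40 µl LB Lennox in 384-well plates at 37°C, with OD600 and luminescence read every 30 min for 12 h. Each compound was run at four 1:2 dilutions in biological duplicates, integration spanned 0–8 h for wild type and 1–9 h for deletion strains, and wells under 10% of the median growth value were dropped. The score is the Z-transformed residual of growth-normalised luminescence fitted against a control.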
# [2] = tested on: E. coli BW25113 ompFp lux reporter
# How it was run: as §1
# [3] = tested on: E. coli BW25113 robp lux reporter
# How it was run: as §1
# [4] = tested on: E. coli BW25113 soxSp lux reporter
# How it was run: as §1
# [5] = tested on: E. coli BW25113 tolCp lux reporter
# How it was run: as §1
# [6] = 2.6 µg/ml, genetic background: wild type
# [7] = 2.6 µg/ml, genetic background: ΔmarA
# [8] = 2.6 µg/ml, genetic background: Δrob
# [9] = 2.6 µg/ml, genetic background: ΔsoxS
# [10] = 5.3 µg/ml, genetic background: wild type
# [11] = 5.3 µg/ml, genetic background: ΔmarA
# [12] = 5.3 µg/ml, genetic background: Δrob
# [13] = 5.3 µg/ml, genetic background: ΔsoxS
# [14] = 10.6 µg/ml, genetic background: wild type
# [15] = 10.6 µg/ml, genetic background: ΔmarA
# [16] = 10.6 µg/ml, genetic background: Δrob
# [17] = 10.6 µg/ml, genetic background: ΔsoxS
# [18] = 21.1 µg/ml, genetic background: wild type
# [19] = 21.1 µg/ml, genetic background: ΔmarA
# [20] = 21.1 µg/ml, genetic background: Δrob
# [21] = 21.1 µg/ml, genetic background: ΔsoxS
compound,measurement,setting,value
CC(=O)N[C@H]1[C@@H](O[C@@H]2O[C@H](CC(O)[C@H]3O[C@@H](n4ccc(=O)[nH]c4=O)[C@H](O)[C@@H]3O)[C@H](O)[C@H](O)[C@H]2NC(=O)/C=C/CC(C)C)O[C@H](CO)[C@@H](N)[C@@H]1O (stereo not given in full) [Tunicamycin],promoter activity interaction Z-score,[1]; [6],0.13 ± 0.29
same,promoter activity interaction Z-score,[1]; [7],-0.0876 ± 0.12
same,promoter activity interaction Z-score,[1]; [8],-0.143 ± 0.18
same,promoter activity interaction Z-score,[1]; [9],-0.217 ± 0.36
same,promoter activity interaction Z-score,[1]; [10],-0.0561 ± 0.2
same,promoter activity interaction Z-score,[1]; [11],-0.914 ± 0.2
same,promoter activity interaction Z-score,[1]; [12],-0.22 ± 0.25
same,promoter activity interaction Z-score,[1]; [13],-0.179 ± 0.21
same,promoter activity interaction Z-score,[1]; [14],0.0358 ± 0.052
same,promoter activity interaction Z-score,[1]; [15],0.615 ± 0.22
same,promoter activity interaction Z-score,[1]; [16],-0.243 ± 0.0041
same,promoter activity interaction Z-score,[1]; [17],-0.426 ± 0.35
same,promoter activity interaction Z-score,[1]; [18],-0.24 ± 0.063
same,promoter activity interaction Z-score,[1]; [19],-0.0177 ± 0.64
same,promoter activity interaction Z-score,[1]; [20],-0.332 ± 0.11
same,promoter activity interaction Z-score,[1]; [21],-0.769 ± 0.066
same,promoter activity interaction Z-score,[2]; [6],-0.448 ± 0.043
same,promoter activity interaction Z-score,[2]; [7],-0.515 ± 0.43
same,promoter activity interaction Z-score,[2]; [8],-0.684 ± 0.075
same,promoter activity interaction Z-score,[2]; [9],-0.00783 ± 0.5
same,promoter activity interaction Z-score,[2]; [10],-0.405 ± 0.21
same,promoter activity interaction Z-score,[2]; [11],-0.484 ± 1.3
same,promoter activity interaction Z-score,[2]; [12],-0.656 ± 0.73
same,promoter activity interaction Z-score,[2]; [13],0.307 ± 0.49
same,promoter activity interaction Z-score,[2]; [14],-0.305 ± 0.016
same,promoter activity interaction Z-score,[2]; [15],-0.602 ± 0.0081
same,promoter activity interaction Z-score,[2]; [16],-0.783 ± 0.28
same,promoter activity interaction Z-score,[2]; [17],-0.819 ± 0.56
same,promoter activity interaction Z-score,[2]; [18],-0.675 ± 0.34
same,promoter activity interaction Z-score,[2]; [19],-0.947 ± 0.57
same,promoter activity interaction Z-score,[2]; [20],-0.245 ± 0.018
same,promoter activity interaction Z-score,[2]; [21],-1.09 ± 0.71
same,promoter activity interaction Z-score,[3]; [6],-0.274 ± 0.39
same,promoter activity interaction Z-score,[3]; [7],-0.38 ± 0.41
same,promoter activity interaction Z-score,[3]; [8],-0.03 ± 0.92
same,promoter activity interaction Z-score,[3]; [9],-0.268 ± 0.31
same,promoter activity interaction Z-score,[3]; [10],0.0974 ± 0.18
same,promoter activity interaction Z-score,[3]; [11],-1.07 ± 0.12
same,promoter activity interaction Z-score,[3]; [12],0.0652 ± 0.47
same,promoter activity interaction Z-score,[3]; [13],0.323 ± 0.16
same,promoter activity interaction Z-score,[3]; [14],-0.167 ± 0.13
same,promoter activity interaction Z-score,[3]; [15],-0.402 ± 0.074
same,promoter activity interaction Z-score,[3]; [16],-0.108 ± 0.64
same,promoter activity interaction Z-score,[3]; [17],-0.846 ± 0.13
same,promoter activity interaction Z-score,[3]; [18],-0.06 ± 0.16
same,promoter activity interaction Z-score,[3]; [19],0.217 ± 0.25
same,promoter activity interaction Z-score,[3]; [20],-0.865 ± 0.29
same,promoter activity interaction Z-score,[3]; [21],-1.32 ± 0.15
same,promoter activity interaction Z-score,[4]; [6],-0.153 ± 0.24
same,promoter activity interaction Z-score,[4]; [7],-0.163 ± 0.076
same,promoter activity interaction Z-score,[4]; [8],-0.181 ± 0.11
same,promoter activity interaction Z-score,[4]; [9],-0.281 ± 0.17
same,promoter activity interaction Z-score,[4]; [10],-0.207 ± 0.12
same,promoter activity interaction Z-score,[4]; [11],-0.432 ± 0.03
same,promoter activity interaction Z-score,[4]; [12],-0.396 ± 0.41
same,promoter activity interaction Z-score,[4]; [13],-0.473 ± 0.0061
same,promoter activity interaction Z-score,[4]; [14],-0.362 ± 0.15
same,promoter activity interaction Z-score,[4]; [15],-0.417 ± 0.065
same,promoter activity interaction Z-score,[4]; [16],-0.286 ± 0.13
same,promoter activity interaction Z-score,[4]; [17],-0.66 ± 0.33
same,promoter activity interaction Z-score,[4]; [18],-0.651 ± 0.052
same,promoter activity interaction Z-score,[4]; [19],-0.805 ± 0.022
same,promoter activity interaction Z-score,[4]; [20],-0.856 ± 0.24
same,promoter activity interaction Z-score,[4]; [21],-1.4 ± 0.29
same,promoter activity interaction Z-score,[5]; [6],0.117 ± 0.23
same,promoter activity interaction Z-score,[5]; [7],0.186 ± 0.86
same,promoter activity interaction Z-score,[5]; [8],0.627 ± 0.57
same,promoter activity interaction Z-score,[5]; [9],-0.42 ± 1.2
same,promoter activity interaction Z-score,[5]; [10],0.292 ± 0.33
same,promoter activity interaction Z-score,[5]; [11],0.228 ± 1.2
same,promoter activity interaction Z-score,[5]; [12],0.351 ± 0.028
same,promoter activity interaction Z-score,[5]; [13],-0.0491 ± 0.37
same,promoter activity interaction Z-score,[5]; [14],0.145 ± 0.28
same,promoter activity interaction Z-score,[5]; [15],-0.36 ± 0.22
same,promoter activity interaction Z-score,[5]; [16],0.607 ± 0.47
same,promoter activity interaction Z-score,[5]; [17],-0.445 ± 0.3
same,promoter activity interaction Z-score,[5]; [18],0.0528 ± 0.23
same,promoter activity interaction Z-score,[5]; [19],-0.275 ± 0.55
same,promoter activity interaction Z-score,[5]; [20],-1.04 ± 0.42
same,promoter activity interaction Z-score,[5]; [21],-0.899 ± 0.71
